Source: PubChem BioAssay
Giardia kill = Small Molecules that selectively kill Giardia lamblia: qHTS. Giardia lamblia trophozoite viability. activity change, % at 7.66 µM, hits read low. hit rate 0.15% among 340,000. AID 540267, 2011; in the data active = activity change below about -80%; inconclusive = between about -30% and that limit;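 also: parasites exposed to compound for two days anaerobically before the ATP read; % is scaled to controls: 0 for no effect and ±100 for the full control effect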
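Anaerobic 48 hrs incubation at 37 deg C of 100 trophozoites/well with test compounds; ATPLite 1-Step luminescence, 15-30 min RT, reports cellular ATP as viability.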
ELG1 repair inh = qHTS screen for small molecules that inhibit ELG1-dependent DNA repair in human embryonic kidney (HEK293T) cells expressing luciferase-tagged ELG1. Potency, µM (series often up to 46.1 µM), for the others: top-dose activity change, negative = inhibition, actives largely listed as inhibitors. hit rate 2.3% among 330,000. HEK293T ELG1-luciferase reporter, luminescence, 16 h; DNA damage induced by 5-fluorouridine; also: potency is read from the fitted curve at half-maximal effect; % is scaled to controls: 0 for no effect and ±100 for the full control effect; nearly all actives have a fitted effect of over 55% in size
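Overnight (16 hr) co-exposure of 2,000 cells/well to 5-fluorouridine and compound at 37 °C preceded detection. Luciferase was quantified via ONE-Glo luminescence; loss of signal denotes inhibition.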
TRPV1 potentiator = HTS Assay for Compounds that Act as Potentiators of the Vanilloid Receptor 1. Transient receptor potential cation channel subfamily V member 1 (Homo sapiens), Q8NER1. TRPV1-expressing cells, Fluo-8 calcium influx, capsaicin EC20 potentiation. potentiation, % at 8.33 µM. hit rate 0.02% among 320,000; in the data active = potentiation above about 80%; inconclusive = between about 30% and that limit; also: 0% is about no effect
Target sequence (Q8NER1 whole entry, looked up): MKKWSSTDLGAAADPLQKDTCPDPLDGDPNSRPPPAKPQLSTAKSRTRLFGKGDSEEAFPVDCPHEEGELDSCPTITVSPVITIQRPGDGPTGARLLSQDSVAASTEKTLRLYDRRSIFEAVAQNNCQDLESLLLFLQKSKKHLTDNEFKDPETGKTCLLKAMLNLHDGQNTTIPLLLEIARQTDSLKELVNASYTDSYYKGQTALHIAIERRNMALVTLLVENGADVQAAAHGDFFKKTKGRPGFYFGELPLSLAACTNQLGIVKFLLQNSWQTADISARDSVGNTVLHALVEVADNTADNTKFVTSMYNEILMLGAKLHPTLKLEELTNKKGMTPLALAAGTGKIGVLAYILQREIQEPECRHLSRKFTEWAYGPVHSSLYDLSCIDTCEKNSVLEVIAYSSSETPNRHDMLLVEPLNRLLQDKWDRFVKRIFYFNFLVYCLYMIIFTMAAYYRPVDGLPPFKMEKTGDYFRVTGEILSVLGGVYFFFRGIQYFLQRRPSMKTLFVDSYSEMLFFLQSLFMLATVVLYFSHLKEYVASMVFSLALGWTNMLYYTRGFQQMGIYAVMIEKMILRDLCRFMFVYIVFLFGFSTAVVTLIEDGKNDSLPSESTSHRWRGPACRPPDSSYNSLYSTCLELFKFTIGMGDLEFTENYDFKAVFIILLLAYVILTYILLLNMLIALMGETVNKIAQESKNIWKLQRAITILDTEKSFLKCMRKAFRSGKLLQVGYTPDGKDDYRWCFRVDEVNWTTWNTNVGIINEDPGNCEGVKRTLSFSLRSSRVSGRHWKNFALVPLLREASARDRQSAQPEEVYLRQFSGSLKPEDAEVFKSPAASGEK
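Fluo-8 calcium influx in TRPV1-expressing cells, kinetic read (ex 480/em 520 nm). Compound added and read 3 min for agonist activity, followed by capsaicin at EC20 final and 2 min further read for enhancement.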
FUS yeast rescue = qHTS for Suppressors of FUS Proteinopathy: Primary screen using FUS-linked yeast assay | S. cerevisiae FUS-expressing, growth rescue, OD600, 24 h | Potency, µM (series often up to 76.6 µM), usual class: activators | hit rate 0.24% among 390,000;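 also: potency is read from the fitted curve at half-maximal effect; plate controls were DMSO vehicle for no effect and reference control for full effect; nearly all actives have a fitted effect of over 55% in size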
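Cultures pregrown in 2.5% raffinose medium are shifted to minimal medium containing 2% galactose to express toxic FUS. Compounds are tested at several concentrations. After 24hr at 30C, growth is quantified at 600 nm absorbance.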
TRPV1 agonist = HTS Assay for Compounds that Act as Agonists of the Vanilloid Receptor 1 | Transient receptor potential cation channel subfamily V member 1 (Homo sapiens), Q8NER1 | hit rate 0.19% among 320,000 | AID 540275, 2011 | TRPV1-expressing cells, Fluo-8 calcium influx, agonist mode | activation, % at 8.33 µM; in the data active = activation above about 80%; inconclusive = between about 30% and that limit; also: 0% is about no effect
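Fluo-8 calcium influx in TRPV1-expressing cells, kinetic read (ex 480/em 520 nm). Compound added and read 3 min for agonist activity, followed by capsaicin at EC20 final and 2 min further read for enhancement.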
* hit, by the source's call; i = inactive; ? = inconclusive; nt = no result given. Shown are actives, neighbours in structure and some others; about 2.3% of the full set was active somewhere. Unless noted, calls follow the shape of the dose curve; as a rule, active = well fitted curve in the direction sought with a large enough effect; inconclusive = small, poorly fitted or top-dose-only effect, or another doubt; inactive = no such curve, though single readings can be large; an effect the other way counts as inactive or inconclusive.

SMILES	Giardia kill	ELG1 repair inh	TRPV1 potentiator	FUS yeast rescue	TRPV1 agonist
COc1ccc(OC)c2c1C(=O)c1ccccc1C2=O	-17	1%	13	i	5
CCCC1(c2ccccc2)NC(=O)N(CC(=O)c2[nH]c(C)c(C(=O)OCC)c2C)C1=O (stereo not drawn)	-3	18µM*	-8	22µM*	-3
O=S(=O)(c1cnc2ccccc2c1)N1CCN(c2nc(-c3cccs3)nc3ccccc23)CC1	19	nt	nt	nt	nt
COc1ccc2ccccc2c1CN1CCN(C(=O)c2ccco2)CC1	-2	21µM*	26	i	14
NS(=O)(=O)c1ccc(CCNC(=O)C2CCN(S(=O)(=O)c3ccccc3)CC2)cc1	-4	-2%	10	i	-2
COc1cc2oc(=O)cc(-c3ccc(-c4ccc(C)cc4)cc3)c2c(OC)c1OC	6	-24%	nt	i	nt
CC(C)c1ccc(NC(=O)CN2C(=O)COc3ccc(S(=O)(=O)N4CCCCCC4)cc32)cc1	nt	nt	nt	i	nt
CC(C)CCSc1nc(N2CCOCC2)c2c(c1C#N)CC(C)(C)OC2	-2	12µM*	-18	i	91*
COc1ccc(CC(=O)Nc2ccc(S(=O)(=O)N3CCCC3)cc2)cc1OC	7	?	nt	i	nt
CCOc1cc(C(=O)Nc2ccc3oc(-c4ccc(F)cc4Cl)nc3c2)cc(OCC)c1OCC	nt	nt	nt	i	nt
COc1ccccc1CNC(=O)c1ccc2c(c1)nnn2C1CCCC1	nt	nt	nt	i	nt
COc1ccc(NS(=O)(=O)c2ccc(SC)cc2)cc1	43	?	1	10µM*	1
CC(C)(C)c1ccc(-c2cn(-c3ccc(Br)cc3)c3[n+]2CCCS3)cc1	29	4.1µM*	-6	i	4
COc1ccc(/C=C/C(=O)Nc2cccc(S(=O)(=O)N3CCOCC3)c2)cc1OC	-10	21µM*	4	i	-3
Cc1onc(-c2ccccc2)c1C(=O)c1c[nH]c(C(=O)NCCCN2CCOCC2)c1	-3	-1%	-6	i	-2
Cc1cc(C)c(S(=O)(=O)N2CCC(n3c(C(F)(F)F)nc4cccnc43)CC2)c(C)c1	nt	nt	nt	i	nt
Cc1ccc(-c2cc(NC(=O)c3ccccc3Cl)on2)cc1	nt	nt	nt	i	nt
COc1cccc(=O)c2c(C)n(C)c(C)c12	-24	-13%	3	28µM*	1
O=C(Cn1ncc(Cl)c(Cl)c1=O)Nc1ccc2c(c1)OCO2	-17	6.5µM*	-15	i	-2
O=C(Cn1c(=O)n(-c2ccccc2)c(=O)c2c3c(sc21)CCCC3)Nc1ccc(F)cc1F	nt	nt	nt	i	nt
CSc1ccc(C2C(C(=O)c3ccco3)=C(O)C(=O)N2c2nnc(SC)s2)cc1 (stereo not drawn)	-17	?	?	?	8
COC(=O)[C@]12C[C@H](CC(=O)N3CCN(C(=O)C4CC4)CC3)C(=O)N(Cc3ccc(Cl)cc3Cl)C1=C[C@H](C(C)C)O[C@@H]2C1CC1	nt	nt	nt	28µM*	nt
CCOc1cccc(=O)c2c(C)n(C)c(C)c12	-8	-22%	6	?	0
O=C(N/N=C/c1sc(N2CCOCC2)nc1-c1ccccc1)c1ccccc1Cl	-3	0%	23	i	4
COC(=O)c1sc(N)c(C(=O)OC)c1COC(=O)C1CC(=O)N(Cc2ccco2)C1 (stereo not drawn)	12	8.2µM*	2	?	-5
Cc1[nH]c2ccccc2c1C(=O)CSc1nc2cc(S(=O)(=O)N3CCCCC3)ccc2o1	-11	15µM*	-2	?	-1
CCOc1ccc(N(CC(=O)Nc2c(C)n(C)n(-c3ccccc3)c2=O)S(=O)(=O)c2cccs2)cc1	nt	nt	nt	i	nt
O=C(CCl)Nc1cccc2ncccc12	-4	26µM*	6	i	0
COc1ccc(Nc2ncc3c(n2)CC(c2ccccc2)CC3=O)cc1 (stereo not drawn)	10	15µM*	2	i	6
